# About 83,000 compounds went through this panel and 20% of them were active in at least one assay; those are over-represented in the sample as a whole.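 In brief: 96-well plates, 48 h treatment, single concentration, percent growth endpoint.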 Values without a mark were called inactive. Active and inactive are the calls of the source. The calls were made as follows: active = growth percent below 10; inactive = the rest.
# Tests used:
# Test in all cases: NCI-60 one-dose screen, 48 h (100 = growth as untreated, 0 = no growth, -100 = all killed)
# Conditions in all cases: 10 µM
# [1] = system: SK-MEL-2 melanoma
# [2] = system: EKVX NSCLC
# [3] = system: SN12C renal
# [4] = system: UO-31 renal
# [5] = system: TK-10 renal
# [6] = system: ACHN renal
# [7] = system: CAKI-1 renal
# [8] = system: A498 renal
# [9] = system: MOLT-4 leukemia
# [10] = system: CCRF-CEM leukemia
Compound,growth [1],growth [2],growth [3],growth [4],growth [5],growth [6],growth [7],growth [8],growth [9],growth [10]
COc1ccc(-c2cc(-c3ccc(Cl)cc3)nc(SCCCC(=O)NO)n2)cc1OC,13.3%,-13.8% (active),6.47% (active),-53.2% (active),17.8%,-19.7% (active),-5.05% (active),-40.1% (active),9.38% (active),–
CCn1c(SCc2ccc(C)cc2)nnc1-c1nn(-c2ccc(Cl)cc2Cl)c(-c2ccc(Cl)cc2)c1C,4.93% (active),10.4%,1.66% (active),9.59% (active),18.1%,2.32% (active),40.5%,18.9%,2.46% (active),–
Cc1cc(O)ccc1C1=NN(c2ccc(S(C)(=O)=O)cc2)C(=O)CC1,68.7%,72.2%,90.3%,48.8%,105%,79.7%,25.4%,–,–,69.7%
COc1ccccc1-n1c(-c2sc(NC(C)=O)nc2C)n[nH]c1=S,106%,67.6%,101%,70.1%,130%,108%,81%,–,92.9%,97.3%
CC(C)(C)OC(=O)N1CCc2c(sc3ncnc(N/N=C/c4ccccc4Br)c23)C1,91.7%,52.2%,78.7%,32.7%,79.6%,42.4%,54.4%,84.7%,21.2%,–
COc1ccc(-c2nn(-c3cccc(Cl)c3)cc2-c2nc(N)[nH]c(=O)c2C#N)cc1,70.9%,31.8%,84.9%,29.7%,110%,87.5%,30.6%,–,53.7%,61.6%
O=C(CN1CCN(C(=O)c2ccccc2)CC1)Nc1ccccc1SCc1ccccc1,66.8%,72.3%,77.9%,52.2%,82.2%,80.8%,71.8%,86.6%,74.1%,–
C=CCn1c(SCC(=O)Nc2ccc(C(=O)/C=C/c3ccc(Cl)cc3)cc2)nnc1-c1cc(-c2ccccc2)nc2ccccc12,97.2%,79.1%,70.8%,35.4%,94.8%,82.3%,61.7%,81.4%,12.8%,–
CC(=O)N[C@H](C(=O)N[C@@H](CCCNC(=N)N)C(=O)N[C@@H](CCCCN)C(=O)N[C@@H](CCCNC(=N)N)C(=O)NC(C(=O)N[C@@H](CC(C)C)C(=O)N[C@@H](CCCNC(=N)N)C(=O)N[C@@]1(C)CCC/C=C\CCC[C@@](C)(C(=O)N[C@@H](CCCNC(=N)N)C(=O)N[C@@H](CCC(=O)O)C(=O)N[C@@H](CC(C)C)C(=O)N[C@H](C(=O)N[C@@H](CCC(=O)O)C(N)=O)C(C)C)NC(=O)[C@H](CCC(N)=O)NC(=O)[C@H](CC(C)C)NC(=O)[C@H](CC(C)C)NC1=O)[C@@H](C)O)C(C)C (some centres undefined),-6.77% (active),0.7% (active),-52% (active),78.5%,-37.3% (active),41.2%,32.3%,26.9%,32.7%,–
Cc1ccc(/C=C2/C(=O)N(C)c3ccc(S(=O)(=O)Nc4ccc(C(C)(C)C)cc4)cc32)s1,94.3%,103%,78.9%,73.4%,90.9%,56%,45%,90.8%,73.3%,–
CC(C)(C)OC(=O)N1CCc2c(sc3ncnc(N/N=C/c4ccc(Br)cc4)c23)C1,68.4%,52%,75.2%,44.7%,78.2%,53.1%,41%,31.2%,33.9%,–
COc1ccc(-c2nn(-c3cccc(Cl)c3)cc2-c2cc(-c3ccccc3)[nH]c(=O)c2C#N)cc1,56.7%,57.2%,67.7%,24.7%,-12.8% (active),11%,40.8%,–,79.6%,91.7%
N#Cc1c(-c2ccc(Cl)cc2)n(O)c2ccccc12,8.25% (active),30.2%,16.1%,11%,66.6%,35.4%,20.7%,–,18.1%,16.2%
COc1ccc(C(=O)c2ccccc2CN2C(=O)c3ccccc3C2=O)cc1,103%,101%,105%,75.1%,104%,102%,102%,–,87%,91.5%
COc1cc2c3c(n(C4CCN(C)CC4)c(=O)c2cc1OC)-c1cc2c(cc1C3=O)OCO2,80.8%,69.4%,43.4%,52.4%,86.9%,57.2%,75.6%,–,29.5%,–
COc1ccc(-c2nn(-c3cccc(Cl)c3)cc2-c2cc(-c3cccs3)[nH]c(=S)n2)cc1,71.3%,44.6%,61.1%,24.3%,66.7%,48.4%,12.5%,–,21.9%,39.5%
c1cncc(-c2csc(-c3c[nH]c4ccccc34)n2)c1,97.3%,50.6%,85.9%,66.5%,125%,88%,88.3%,–,79.8%,–
C/C(=C/CCC(C)[C@@H]1CC[C@]2(C)C3=C(CC[C@@]12C)[C@@]1(C)CCC(=O)C(C)(C)[C@@H]1CC3)C(=O)O (some centres undefined),-52.1% (active),-76.5% (active),-77.5% (active),-95.5% (active),-86.1% (active),-93.5% (active),-92.8% (active),–,-35.3% (active),-21% (active)
O=C(Nc1cc([N+](=O)[O-])c2[nH]c(=O)c3ccccc3c2c1)C(F)(F)F,106%,67.1%,76.8%,54.5%,84%,58.6%,89.1%,–,55.2%,72.8%
Nc1nc(-c2cccnc2)nc2c1sc(=S)n2-c1ccccc1,101%,101%,98.6%,97.2%,93.5%,107%,98.7%,–,96.9%,–
C=CCn1c(SCC(=O)Nc2ccc(C(=O)/C=C/c3ccc(OC)cc3)cc2)nnc1-c1ccc(OC)c(OC)c1,89.3%,107%,73.1%,65.8%,110%,94.9%,–,92.8%,–,–
C=C/C(C)=C/C[C@]1(C)[C@H](C)[C@@H](OC(=O)CCC)[C@H](O)[C@@]23C(=C[C@H](OC)C[C@@H]12)[C@@H](OC(=O)CCC)O[C@H]3OC(C)=O,-70.5% (active),-33.7% (active),-51.9% (active),-90.7% (active),-95.1% (active),-94.4% (active),0.0055% (active),–,-12.8% (active),–
O=C1c2c(c3c4ccccc4n(CCCCCCN4CCOCC4)c3c3[nH]c4ccccc4c23)C(=O)N1O,110%,82.4%,75.8%,9.13% (active),111%,92.6%,96.7%,–,66.3%,–
Cc1cc(NC(=O)c2ccc(C)c(Nc3nccc(-c4cccnc4)n3)c2)cc(-n2cnc(C)c2)c1,83.5%,-56.9% (active),27.5%,-55% (active),-20.5% (active),-13.7% (active),-80.2% (active),–,14.3%,38.1%
N#Cc1c(-c2ccc(Cl)cc2)cc(-c2cc(O)ccc2O)nc1N,31.2%,42.9%,-2.03% (active),59%,79.6%,8.35% (active),82.8%,–,11.3%,–
CN1CCc2c(sc3nc4n(-c5ccc(Cl)cc5)cnn4c(=O)c23)C1,118%,87.2%,98.9%,84.1%,116%,109%,97.4%,–,104%,–
COc1ccc(-c2cc(-c3ccc(OC)c(OC)c3)nc(SCCCC(=O)NO)n2)cc1,-5.66% (active),-15.3% (active),5.59% (active),-74.3% (active),-0.0305% (active),-24.9% (active),–,-32.4% (active),–,–
COc1ccc(C(=O)CSc2nc(-c3cc(OC)ccc3OC)cc(-c3ccc(OC)cc3)c2C#N)cc1,103%,89.1%,97.6%,86.4%,103%,97.4%,96.3%,–,96.9%,–

# Source: PubChem BioAssay (NCI)
